Measurements reported in PubChem BioAssay (NCATS).
Inconclusive results are not listed. Calls of active or inactive are those of the source. Calls come from the whole dose curve; as a rule, active = well fitted curve in the direction sought with a large enough effect; inconclusive = small, poorly fitted or top-dose-only effect, or another doubt; inactive = no such curve, though single readings can be large; an effect the other way counts as inactive or inconclusive.

How the values were obtained:
[1] = qHTS of pediatric cancer cell lines to identify multiple opportunities for drug repurposing: Primary screen for Saos-2 cells (AID 1347097); note: nearly all actives have a fitted effect of over 40% in size
Method in brief: (§1)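 500-1,000 cells/well; 5 h pre-incubation 37 °C/5% CO2; compound pinned; 48 h; CellTiter-Glo, 15 min RT; luminescence. MIPE 11-pt from 0.78 nM, NPC 8-pt from 0.59 nM final. Bortezomib 2.3 µM final as positive control.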

[2] = qHTS of pediatric cancer cell lines to identify multiple opportunities for drug repurposing: Primary screen for SK-N-SH cells (AID 1347098);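 note: DMSO served as neutral control and bortezomib at 2.3 µM as positive control; nearly all actives have a fitted effect of over 65% in size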
Method in brief: (§2)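 Cells (500-1,000/well) rested 5 h, then received compounds for 48 h; metabolically active cells were measured by CellTiter-Glo luminescence. Final concentrations spanned up to 46 µM (MIPE, 11-point) or 0.59 nM-46 µM (NPC, 8-point) in primary screens, 11-point in follow-ups.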

[3] = qHTS of pediatric cancer cell lines to identify multiple opportunities for drug repurposing: Primary screen for NB1643 cells (AID 1347099); note: nearly all actives have a fitted effect of over 50% in size
Method in brief: as §1

[4] = qHTS of pediatric cancer cell lines to identify multiple opportunities for drug repurposing: Primary screen for LAN-5 cells (AID 1347100)
Method in brief: (§3)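 Cells (500-1,000/well) in growth media were settled 5 h at 37 degrees C, then given compounds for 48 h. Viability was read as CellTiter-Glo luminescence. Primary runs used MIPE at 11 points (0.78 nM-46 µM) and NPC at 8 points (0.59 nM-46 µM); follow-ups used 11 points.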

[5] = qHTS of pediatric cancer cell lines to identify multiple opportunities for drug repurposing: Primary screen for Rh18 cells (AID 1347102); note: nearly all actives have a fitted effect of over 65% in size
Method in brief: as §3

[6] = qHTS of pediatric cancer cell lines to identify multiple opportunities for drug repurposing: Primary screen for RD cells (AID 1347104); note: nearly all actives have a fitted effect of over 55% in size
Method in brief: as §1

[7] = qHTS of pediatric cancer cell lines to identify multiple opportunities for drug repurposing: Primary screen for MG 63 (6-TG R) cells (AID 1347105); note: nearly all actives have a fitted effect of over 50% in size
Method in brief: as §1

[8] = qHTS of pediatric cancer cell lines to identify multiple opportunities for drug repurposing: Primary screen for control Hh wild type fibroblast cells (AID 1347106);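 note: series mostly up to about 46 µM; a drop in luminescence marks cytotoxicity and a rise apparent proliferation; nearly all actives have a fitted effect of over 55% in size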
Method in brief: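 Viability after 48 h compound treatment at 37C, 500-1,000 cells/well, read as ATP luminescence with CellTiter-Glo. Primary screens used 11-point (MIPE, 0.78 nM-46 µM) or 8-point (NPC, 0.59 nM-46 µM) final concentrations; follow-up screens used 11-point dilutions.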

[9] = qHTS of pediatric cancer cell lines to identify multiple opportunities for drug repurposing: Primary screen for OHS-50 cells (AID 1347103); note: nearly all actives have a fitted effect of over 40% in size; note: potency is the fitted concentration of half-maximal effect
Method in brief: as §2

[10] = qHTS of pediatric cancer cell lines to identify multiple opportunities for drug repurposing: Primary screen for BT-12 cells (AID 1347101); note: nearly all actives have a fitted effect of over 25% in size
Method in brief: as §2

Measured: Potency

CC1=C(C/C=C(\C)CCC[C@H](C)CCC[C@H](C)CCCC(C)C)C(=O)c2ccccc2C1=O
inactive: [1] | [2] | [3] | [4] | [5] | [6] | [7] | [8]

COc1ccc2cc1Oc1cc3c(cc1OC)CC[N+](C)(C)[C@H]3Cc1ccc(cc1)Oc1c(OC)c(OC)cc3c1[C@@H](C2)[N+](C)(C)CC3
inactive: [1] | [2] | [3] | [9] | [6] | [7] | [8]

O=C1c2c(O)cccc2Cc2cccc(O)c21
inactive: [1] | [2] | [3] | [10] | [9] | [6] | [7] | [8]

CC1(C)[C@@H]2CC[C@@]1(C)C(=O)C2
inactive: [1] | [2] | [3] | [10] | [5] | [6] | [7] | [8]

O=C(O)COc1nn(Cc2ccccc2)c2ccccc12
inactive: [1] | [2] | [3] | [4] | [9] | [6] | [7] | [8]

C[C@H]1O[C@@H](n2cc(F)c(=O)[nH]c2=O)[C@H](O)[C@@H]1O
inactive: [1] | [2] | [3] | [10] | [5] | [9] | [6] | [7] | [8]

CC12CCC(CC1)C(C)(C)O2
inactive: [1] | [2] | [4] | [10] | [5] | [9] | [6] | [7] | [8]

CCC(=O)c1ccc(O)cc1
inactive: [1] | [2] | [3] | [4] | [10] | [6] | [7] | [8]

Oc1cn2c(n1)Nc1ccc(Cl)c(Cl)c1C2
inactive: [1] | [2] | [4] | [10] | [5] | [9] | [6] | [7] | [8]

O=c1cc[nH]c(=O)[nH]1
inactive: [1] | [2] | [3] | [10] | [5] | [9] | [6] | [7] | [8]

CC(C)(C)NCC(O)COc1ccc(NC(=O)NC2CCCCC2)cc1 (stereo not given)
inactive: [1] | [2] | [3] | [4] | [5] | [9] | [6] | [7] | [8]

CCC(=O)Nc1ccc(O)cc1
inactive: [1] | [2] | [3] | [4] | [10] | [6] | [7] | [8]

CCN(CC)C(=O)Nc1ccc(OCC(O)CNC(C)(C)C)c(C(C)=O)c1 (stereo not given)
inactive: [1] | [2] | [3] | [4] | [5] | [9] | [6] | [7] | [8]

CC1=C(/C=C/C(C)=C/C=C/C(C)=C/C(=O)O)C(C)(C)CCC1
inactive: [1] | [2] | [3] | [5] | [6] | [8]
active: [9] 30.9 nM

CC(COc1ccccc1)NC(C)C(O)c1ccc(O)cc1 (stereo not given)
inactive: [1] | [2] | [3] | [10] | [5] | [9] | [6] | [7] | [8]

NC(=O)N/N=C/c1ccc([N+](=O)[O-])o1
inactive: [1] | [2] | [3] | [4] | [5] | [9] | [6] | [7] | [8]

Oc1ccc(C(O)CNCCCCCCNCC(O)c2ccc(O)c(O)c2)cc1O (stereo not given)
inactive: [1] | [2] | [3] | [5] | [6] | [7] | [8]

Cn1cc[nH]c1=S
inactive: [1] | [2] | [4] | [10] | [5] | [9] | [6] | [7] | [8]

c1ccc(CN(CC2=NCCN2)c2ccccc2)cc1
inactive: [1] | [2] | [3] | [10] | [9] | [7] | [8]

C[C@@H](O)[C@H](N)C(=O)O
inactive: [1] | [2] | [3] | [4] | [5] | [9] | [6] | [7] | [8]

C[C@@H]1C[C@H]2[C@@H]3C[C@H](F)C4=CC(=O)C=C[C@]4(C)[C@@]3(F)[C@@H](O)C[C@]2(C)[C@@]1(O)C(=O)CO
inactive: [1] | [2] | [3] | [5] | [9] | [6] | [7] | [8]

CN(C)CCN(Cc1ccccc1)c1ccccn1
inactive: [1] | [2] | [3] | [4] | [5] | [6] | [7] | [8]

C[C@H](NC(CCc1ccccc1)C(=O)O)C(=O)N1CCC[C@H]1C(=O)O (stereo not given in full)
inactive: [1] | [2] | [3] | [4] | [5] | [9] | [6] | [7] | [8]

O=C(Oc1ccccc1C(=O)O)c1ccccc1O
inactive: [1] | [2] | [3] | [4] | [5] | [9] | [6] | [7] | [8]
